The results in this text go back to PubChem BioAssay (NCI).

The structures appear in SMILES notation. The panel holds about 83,000 compounds, 20% with a hit somewhere; the sample as a whole holds those more often.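 Testing used 96-well plates and a 48-hour single-concentration exposure. Example: -40 means 40% of the starting cells died.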 Unmarked numbers belong to inactive results. The source made the active and inactive calls. The calls were made as follows: active = growth percent below 10; inactive = the rest.

Some test systems named below: SR leukemia; RPMI-8226 leukemia; OVCAR-8 ovarian; OVCAR-5 ovarian; OVCAR-4 ovarian; SK-OV-3 ovarian; IGROV1 ovarian; OVCAR-3 ovarian; HS 578T breast; NCI/ADR-RES ovarian.
Common to all, as to test: NCI-60 one-dose screen, 48 h (100 = growth as untreated, 0 = no growth, -100 = all killed)
Conditions in all cases: 10 µM unless noted

For `CN(C)c1ncnc2c1ccn2C1OC(CO)C(O)C1O` (stereo not given), the growth in the assay with SR leukemia is 89.5%; in the assay with RPMI-8226 leukemia, 83.7%; in the assay on OVCAR-8 ovarian, 0.899% (active); in the assay with OVCAR-5 ovarian, 39.5%; in the assay with OVCAR-4 ovarian it was 33.3%; in the assay on SK-OV-3 ovarian it was 33.7%. Also, the growth is -0.957% (active) in the assay with IGROV1 ovarian, 25.9% in the assay with OVCAR-3 ovarian, 17.5% with HS 578T breast and 1.88% (active) in the assay on NCI/ADR-RES ovarian.

For the compound `COc1cc(C2NN=C3c4ccccc4CCC32)cc(OC)c1OC` (stereo not given), the growth in the assay with SR leukemia was 61.1%; with RPMI-8226 leukemia, 5.35% (active); with OVCAR-8 ovarian, 70.3%; with OVCAR-5 ovarian, 95.8%; with OVCAR-4 ovarian it was 71.1%; in the assay on SK-OV-3 ovarian, 69%. Moreover, the growth in the assay on IGROV1 ovarian is 26.1%; with OVCAR-3 ovarian it was 71.2%; in the assay on HS 578T breast it was 71.4%; in the assay on NCI/ADR-RES ovarian it was 79.4%.

With `COc1cc(/C=N\NC(=O)CN2CCN(c3cc4c(cc3F)c(=O)c(C(=O)N/N=C/c3cc(OC)c(OC)c(OC)c3)cn4C3CC3)CC2)cc(OC)c1OC`, the growth in the assay on SR leukemia is 2.97% (active); in the assay on RPMI-8226 leukemia it was 0.709% (active); with OVCAR-8 ovarian, 22.4%; with OVCAR-5 ovarian it was 19.6%; with OVCAR-4 ovarian, -17.7% (active); in the assay on SK-OV-3 ovarian, 19.2%. The growth was -16.6% (active) with IGROV1 ovarian, -75.2% (active) in the assay with OVCAR-3 ovarian, -0.587% (active) with HS 578T breast and 103% in the assay with NCI/ADR-RES ovarian.

For the compound `Cc1ccc2[nH]c(=O)c3c(c2c1)Oc1ncn2nc(-c4ccco4)nc2c1C3c1ccc(Cl)cc1` (stereo not given), the growth in the assay on SR leukemia was 106%; in the assay on RPMI-8226 leukemia it was 101%; in the assay on OVCAR-8 ovarian it was 93.4%; in the assay on OVCAR-5 ovarian it was 98.2%; in the assay with OVCAR-4 ovarian it was 87.9%; with SK-OV-3 ovarian it was -90.5% (active). The growth in the assay on IGROV1 ovarian was 98%; in the assay with OVCAR-3 ovarian it was 111%; in the assay with HS 578T breast it was 93%; in the assay on NCI/ADR-RES ovarian, 94.9%.

Take `CCN(CC)CCOc1ccc(/C(=C(/C)c2ccccc2)c2ccc(OC(C)=O)cc2)cc1`: the growth with SR leukemia is 112%; with RPMI-8226 leukemia, 100%; in the assay on OVCAR-8 ovarian it was 112%; with OVCAR-5 ovarian, 98.2%; in the assay on OVCAR-4 ovarian, 100%; with SK-OV-3 ovarian, 106%. Also, the growth in the assay on IGROV1 ovarian is 105%; with OVCAR-3 ovarian it was 104%; with HS 578T breast it was 95.2%; in the assay with NCI/ADR-RES ovarian it was 101%.

As for `COc1ccc(C(=O)N2NC(=O)/C(=C/c3ccc(Br)cc3)N=C2c2ccccc2)cc1`, the growth in the assay on SR leukemia was 57.2%; with RPMI-8226 leukemia, 71.7%; in the assay with OVCAR-8 ovarian, 78.4%; in the assay on OVCAR-5 ovarian, 91.4%; with OVCAR-4 ovarian, 92.7%; with SK-OV-3 ovarian, 85.3%. The growth with IGROV1 ovarian was 92.5%; in the assay on OVCAR-3 ovarian, 119%; in the assay on HS 578T breast it was 94.9%; with NCI/ADR-RES ovarian, 83.4%.

Consider `Cn1cc(-c2cnc3ccc(NC(=O)Nc4ccc(F)c(Br)c4)cc3n2)cn1`, for which the growth was 34% with SR leukemia; -34.1% (active) in the assay with RPMI-8226 leukemia; 7.83% (active) in the assay on OVCAR-8 ovarian; 51.2% with OVCAR-5 ovarian; 10.7% with OVCAR-4 ovarian; 44.7% with SK-OV-3 ovarian. The growth in the assay on IGROV1 ovarian was 32.8%; in the assay with OVCAR-3 ovarian, 28.2%; in the assay with HS 578T breast, 37.4%; in the assay on NCI/ADR-RES ovarian, 12.4%.

For the compound `O=C(O)Cc1cccc(=O)c(O)c1C(=O)O`, the growth was 103% with SR leukemia; 88.8% with RPMI-8226 leukemia; 105% in the assay with OVCAR-8 ovarian; 96.4% in the assay on OVCAR-5 ovarian; 117% with OVCAR-4 ovarian; 107% with SK-OV-3 ovarian. Besides, the growth was 110% with IGROV1 ovarian, 114% in the assay with OVCAR-3 ovarian, 112% in the assay with HS 578T breast and 117% with NCI/ADR-RES ovarian.

`O=C1CCCCC1(c1ccccc1)c1ccccc1`: the growth with SR leukemia was 106%; in the assay on RPMI-8226 leukemia, 111%; in the assay with OVCAR-8 ovarian, 110%; in the assay on OVCAR-5 ovarian it was 97.4%; with OVCAR-4 ovarian, 71.8%; in the assay with SK-OV-3 ovarian, 101%. Besides, the growth was 101% with IGROV1 ovarian, 106% in the assay with OVCAR-3 ovarian, 99.7% in the assay with HS 578T breast and 96.1% in the assay on NCI/ADR-RES ovarian.

For `COc1cccc(/C=C2\Oc3cc(OCCCN4CCCC4)ccc3C2=O)c1`, the growth in the assay with SR leukemia is -22.9% (active); in the assay with RPMI-8226 leukemia, 61.6%; with OVCAR-8 ovarian it was 91.4%; in the assay on OVCAR-5 ovarian, 89.1%; in the assay on OVCAR-4 ovarian, 112%; with SK-OV-3 ovarian it was 109%. In addition, the growth is 73.6% in the assay on IGROV1 ovarian, 87.2% with OVCAR-3 ovarian, 92.5% in the assay with HS 578T breast and 89.1% in the assay with NCI/ADR-RES ovarian.

For the compound `C=C1CC2(OC1=O)C(=O)N(CCCN1C(=O)C3(CC(=C)C(=O)O3)c3ccccc31)c1ccccc12` (stereo not given), the growth with SR leukemia is 3.74% (active); in the assay with RPMI-8226 leukemia, -33.3% (active); with OVCAR-8 ovarian, 11.6%; in the assay on OVCAR-5 ovarian it was 21.9%; with OVCAR-4 ovarian, 25.2%; with SK-OV-3 ovarian it was 111%. The growth in the assay on IGROV1 ovarian is 35%; in the assay on OVCAR-3 ovarian it was -13% (active); in the assay with HS 578T breast it was 58.2%; in the assay on NCI/ADR-RES ovarian, 50%.

`Cc1nn(-c2ccc([N+](=O)[O-])cc2)c2ncnc(NCCc3ccccc3)c12`: the growth in the assay on SR leukemia was 62.3%; in the assay on RPMI-8226 leukemia it was 96.9%; in the assay on OVCAR-8 ovarian, 98.4%; with OVCAR-5 ovarian, 101%; in the assay with OVCAR-4 ovarian, 109%; in the assay with SK-OV-3 ovarian, 101%. Moreover, the growth in the assay on IGROV1 ovarian was 99.2%; in the assay on OVCAR-3 ovarian, 112%; in the assay with HS 578T breast it was 101%; in the assay on NCI/ADR-RES ovarian, 102%.

In the case of `O=c1[nH]c(Nc2ccc(S(=O)(=O)O)cc2)nc2nc(Nc3ccc(NC(=S)Nc4ccccc4)cc3)nc(-c3ccc(O)cc3O)c12`, the growth was 61.7% in the assay with SR leukemia; 82.6% with RPMI-8226 leukemia; 55.5% with OVCAR-8 ovarian; 116% in the assay with OVCAR-5 ovarian; 107% with OVCAR-4 ovarian; 114% in the assay with SK-OV-3 ovarian. The growth with IGROV1 ovarian was 61.7%; in the assay with OVCAR-3 ovarian it was 119%; in the assay with HS 578T breast, 102%; in the assay on NCI/ADR-RES ovarian, 109%.

Turning to `CC(=O)Oc1csc(N(C(C)=O)c2cc(C(=O)O)cc(C(=O)O)c2)n1`, the growth in the assay with SR leukemia was 114%; in the assay with RPMI-8226 leukemia, 43.3%; with OVCAR-8 ovarian it was 104%; in the assay on OVCAR-5 ovarian, 101%; with OVCAR-4 ovarian it was 90.4%; in the assay on SK-OV-3 ovarian, 111%. For the same compound, the growth with IGROV1 ovarian was 101%; in the assay on OVCAR-3 ovarian, 105%; in the assay with HS 578T breast, 95.3%; in the assay on NCI/ADR-RES ovarian, 99.2%.
